Measured values reported in the supplement of paper PMC11417369.
± gives the standard deviation of the averaged measurements. In all, about 25,000 sequences were measured (“ln(normalized median fluorescence intensity)”: median about 8.6, highest 2% from about 10 on). What follows is part of a selection rich in the highest values, with near analogues and random picks from the rest.

tested on: PfAP2-EXP AP2 domain (GST-tagged); assay: gcPBM binding intensity (ln(normalized median fluorescence intensity)); higher = stronger DNA binding
Summary of the method: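 Binding intensity is defined as the maximum Masliner-normalised natural-log median intensity across replicate spots for either probe orientation. It was measured on an Agilent 4 × 180k array of primer-extended double-stranded 36-bp intergenic genomic probes and negative controls, to which GST-tagged P. falciparum DNA-binding domains made in E. coli were applied for 1 h in 1× PBS with 1% milk, 0.2 mg/ml BSA, 0.5% salmon testes DNA and 0.03% Triton X-100. Detection was by Alexa488 anti-GST antibody and scanning at 488 nm.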

Sequence	gcPBM binding intensity (ln)
AGAATAATACAAAAATGTACATTAATAAAAAGATAG [XGTACX_site780]	8.99 ± 0.42
ATATATAATATAATATGTACATATAATCAATCCTGT [XGTACX_site8694]	8.48 ± 0.28
ATATATATATATATATGTACATAAATATAAATTTAA [XGTACX_site8715]	10.2 ± 0.24
TATACTCATAAATACACACACATATATATATATATA [CACACA_site5822]	10.2 ± 0.28
ATTATTTTAATAAAACGTACAAAATATAAATCAAAA [XGTACX_site3770]	8.73 ± 0.45
ATATTGGAGCACAACACACACAAGTATATATATGGA [CACACA_site1546]	8.8 ± 0.47
CTTAATATTCTTTAAAGTACACAAAATAAGAATATA [XGTACX_site5489]	8.87 ± 0.59
ATTTTTTCATATTCTACACACGTGAACAAATGTGTC [CACACA_site3007]	8.69 ± 0.36
ATATATATATGTTTGTGTACTTATGATATCATATAA [XGTACX_site3276]	9.66 ± 0.099
TTTTTAAAAATAACAGAAAAGAATTACAGATTTTTT [XGTACX_negctrl_site472]	8.34 ± 0.41
CATATTAATATTATGGGTACATATAAATTTACATTC [XGTACX_site687]	8.64 ± 0.38
TTGTGTACATATTAAGTGCATATATATATATATATA	10.4 ± 0.33
TATTGCCCGAAACACACACACATATATATATATATA [CACACA_site2491]	10.3 ± 0.2
AAAAAAATTTTAAAATGTACAAATTTTAATATATAT [XGTACX_site7628]	8.55 ± 0.26
ATATATATATATATATGTACTTATGTCATCATTAAA [XGTACX_site5316]	10.3 ± 0.35
ATAAAAAGCTAAAAAGTGCAAAAAGTAAATATTTAA	9 ± 0.44
AAATTAATATTATGTGCATGCACAAAGAGGAACGAC [TGCATGCA_site754]	10.7 ± 0.18
TATTTTTTTTTTTTTTTTTTTTTAAAACATATCAAT [CACACA_negctrl_site925]	7.95 ± 0.64
ATATGTGTTAAAAATGCACACAAAAAAATATACATA [CACACA_site7988]	8.69 ± 0.49
AAGTTGGAAAGGTTATGTACTTATTTTTTAAAATAA [XGTACX_site204]	8.27 ± 0.45
TTTTTTTTTTTTTTTATAGTACATTACCAAAAAAAA [CACACA_negctrl_site1197]	8.27 ± 0.39
TAATTTCTTTAGGGGGTGCTTTTATAGTTTTTATTA	10.4 ± 0.54
AAATTAAAATAATAATTCTACAAATTAATTTATCAT [XGTACX_negctrl_site44]	7.97 ± 0.49
CTTTTTTTTTTGGGGGTGCATGCAAGACATATATTT [GTGCAC_site9660]	10.51 ± 0.028
TGTATGTATAATTGAGTGCACAGAAAAAAAAAAGAA	9.6 ± 0.17
AAAAAAAAAAAATACGTGCACTATGATATATTATAT	8.95 ± 0.092
AGATTTAAATATCATACACACTTTATCTATAATACA [CACACA_site6581]	8.32 ± 0.4
TATAGCATAAATATGTGTACATATTTATATGATATT [XGTACX_site6333]	8.37 ± 0.28
TATAAATAGAGGAAGCGTACATATATATATATATAT [XGTACX_site4993]	10.1 ± 0.37
